UCHL1 inh: inhibitors of human UCHL1 deubiquitinase | inhibition, % at 20 µM | purified UCHL1, Ub-rhodamine cleavage fluorescence | P09936 | 47,000 compounds, 0.2% hits | AID 1645859
USP8 block: human USP8 deubiquitinase inhibition; P40818; purified USP8, Ub-rhodamine cleavage fluorescence, 30 min; inhibition, % at 20 µM; 47,000 compounds, 4.2% hits
Target sequence (P40818 whole entry, looked up): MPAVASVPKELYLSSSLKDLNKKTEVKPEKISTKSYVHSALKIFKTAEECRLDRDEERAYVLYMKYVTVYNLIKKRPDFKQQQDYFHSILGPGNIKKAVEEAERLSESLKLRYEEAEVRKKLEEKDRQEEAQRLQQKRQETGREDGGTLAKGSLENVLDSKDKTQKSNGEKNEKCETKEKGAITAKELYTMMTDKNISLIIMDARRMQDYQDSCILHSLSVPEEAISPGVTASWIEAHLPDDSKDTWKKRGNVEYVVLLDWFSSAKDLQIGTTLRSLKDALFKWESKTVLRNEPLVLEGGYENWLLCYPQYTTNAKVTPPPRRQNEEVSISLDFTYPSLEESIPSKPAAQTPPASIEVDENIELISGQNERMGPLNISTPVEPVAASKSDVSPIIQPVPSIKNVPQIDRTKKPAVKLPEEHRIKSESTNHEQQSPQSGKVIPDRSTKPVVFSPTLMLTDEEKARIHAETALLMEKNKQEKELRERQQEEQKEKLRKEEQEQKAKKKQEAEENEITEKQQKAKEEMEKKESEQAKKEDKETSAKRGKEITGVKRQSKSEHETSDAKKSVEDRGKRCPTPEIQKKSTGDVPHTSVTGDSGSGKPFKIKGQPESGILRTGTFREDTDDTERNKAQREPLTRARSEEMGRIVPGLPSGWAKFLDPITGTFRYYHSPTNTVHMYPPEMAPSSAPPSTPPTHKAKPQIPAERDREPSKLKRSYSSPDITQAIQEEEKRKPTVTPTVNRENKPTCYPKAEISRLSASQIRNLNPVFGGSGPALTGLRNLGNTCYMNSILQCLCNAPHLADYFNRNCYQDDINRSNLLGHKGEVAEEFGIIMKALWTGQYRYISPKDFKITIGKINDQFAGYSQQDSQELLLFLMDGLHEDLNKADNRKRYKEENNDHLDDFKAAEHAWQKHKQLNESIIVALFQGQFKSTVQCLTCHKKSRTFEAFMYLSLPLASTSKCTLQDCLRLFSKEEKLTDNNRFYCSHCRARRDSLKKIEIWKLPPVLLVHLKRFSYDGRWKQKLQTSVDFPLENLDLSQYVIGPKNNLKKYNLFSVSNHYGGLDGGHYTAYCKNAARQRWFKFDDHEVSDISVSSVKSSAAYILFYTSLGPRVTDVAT
USP17 inh: blocks human USP17 ubiquitin-rhodamine cleavage. A8MUK1. purified USP17, Ub-rhodamine cleavage fluorescence, 3 h. inhibition, % at 50 µM. 47,000 compounds, 6.5% hits. AID 1645855
USP7 block: blocks human USP7 ubiquitin-rhodamine cleavage; Q93009; purified USP7, Ub-rhodamine cleavage fluorescence; inhibition, % at 20 µM; 47,000 compounds, 0.3% hits
USP30 inh: blocks human USP30 ubiquitin-rhodamine cleavage; Q70CQ3; purified USP30, Ub-rhodamine cleavage fluorescence; inhibition, % at 25 µM; 47,000 compounds, 5.3% hits; AID 1645860
USP10 inh: blocks human USP10 ubiquitin-rhodamine cleavage | inhibition, % at 20 µM | purified USP10, Ub-rhodamine fluorescence, 60 min | Q14694 | AID 1645856 | 47,000 compounds, 1.1% hits
Numbers without * were called inactive. Sampled rows, rich in hits. Any-hit rate of the full collection: about 12%. No stated cut-off is given here; in the data, active means inhibition above about 30%; inactive means the rest.

What do the screens show for `CCCn1c(=O)c2sccc2n2c(CCC(=O)N3CCc4ccccc4C3)nnc12`?
UCHL1 inh: 2; USP8 block: 87*; USP7 block: 3; USP30 inh: 9; USP10 inh: 2

How did O=c1c(Cc2ccccc2)coc2ccccc12 do in these assays?
UCHL1 inh: 2; USP8 block: 11; USP17 inh: 12; USP7 block: -29; USP30 inh: 24; USP10 inh: 2

How did Cc1cc(-c2nnc(SCC(=O)N3CCCc4ccccc43)o2)no1 do in these assays?
UCHL1 inh: 3; USP8 block: 16; USP17 inh: 41*; USP7 block: 4; USP30 inh: -92; USP10 inh: 0

What do the screens show for `Cc1cnccc1CN1Cc2ccccc2OC2(CCC(CO)CC2)C1` (centres undefined)?
UCHL1 inh: -2; USP8 block: -6; USP17 inh: 0; USP7 block: 0; USP30 inh: -6; USP10 inh: 1

Results for Cc1nn(-c2nc3ccccc3s2)c2c1C(c1c(F)cccc1F)CC(=O)N2 (centres undefined) ?
UCHL1 inh: 2; USP8 block: -14; USP17 inh: 2; USP7 block: 6; USP30 inh: 9; USP10 inh: 2

Results for Cc1cccc(CSc2nc3nc4c(cn3n2)C(=O)CC(C)(C)C4)c1 ?
UCHL1 inh: 3; USP8 block: 8; USP17 inh: 14; USP7 block: -3; USP30 inh: 35*; USP10 inh: 7

Results for Cc1cccc(C)c1NC(=O)COC(=O)c1ccc2[nH]c3c(c2c1)CCCC3 ?
UCHL1 inh: -5; USP8 block: 21; USP17 inh: 0; USP7 block: 6; USP30 inh: 10; USP10 inh: 13

How did CCOC(=O)N1CCC(NC(=O)C2CCCN(c3nc4ccccc4o3)C2)CC1 (centres undefined) do in these assays?
UCHL1 inh: 1; USP8 block: 0; USP17 inh: 10; USP7 block: 1; USP30 inh: 12; USP10 inh: 2

How did COC(=O)c1ccc(CNC(=O)c2ccc(Oc3ccccc3)cc2)cc1 do in these assays?
UCHL1 inh: 3; USP8 block: 34*; USP17 inh: 12; USP7 block: 2; USP30 inh: 13; USP10 inh: 12

Results for CCCOc1ccc(-c2ccc(-c3noc(-c4cccnc4)n3)cc2)cc1 ?
UCHL1 inh: 2; USP8 block: 16; USP17 inh: 19; USP7 block: 3; USP30 inh: 24; USP10 inh: 2

How did COc1ccc(-n2nc3c(c2NC(=O)/C=C\c2ccccc2)CS(=O)(=O)C3)cc1 do in these assays?
UCHL1 inh: 1; USP8 block: -14; USP17 inh: -10; USP7 block: 0; USP30 inh: -10; USP10 inh: 1

What do the screens show for `CN1C[C@@H](NC(=O)Nc2cccc(C#N)c2)C[C@H]1c1nc(-c2ccc(F)cc2)no1`?
UCHL1 inh: 5; USP8 block: 14; USP17 inh: -14; USP7 block: -10; USP30 inh: -34; USP10 inh: 1

Results for CNCC(=O)N1CCCCC1c1nc(N)ncc1-c1ccccc1F (centres undefined) ?
UCHL1 inh: 0; USP8 block: -77; USP17 inh: -8; USP7 block: 1; USP30 inh: 24; USP10 inh: 1

What do the screens show for `Cc1cc(NC(=O)c2cc(-c3cccnc3)n[nH]2)ccc1Br`?
UCHL1 inh: 16; USP8 block: 98*; USP17 inh: 33*; USP7 block: 39*; USP30 inh: 68*; USP10 inh: 38*

Results for COc1ccc(-c2nc(CNC(=O)Cc3ccc(Cl)cc3)cs2)cc1 ?
UCHL1 inh: -3; USP8 block: 3; USP17 inh: 36*; USP7 block: -14; USP30 inh: 8; USP10 inh: 13

How did COc1ccc(Cn2c3c(c(=O)[nH]c2=O)CN(C2CCCCC2)CN3)cc1 do in these assays?
UCHL1 inh: 18; USP8 block: 18; USP17 inh: 43*; USP7 block: -7; USP30 inh: 47*; USP10 inh: 19

How did COCCN1C(=O)c2[nH]nc(-c3ccccc3O)c2C1c1cccc(OCc2ccccc2)c1 (centres undefined) do in these assays?
UCHL1 inh: 12; USP8 block: 65*; USP17 inh: 25; USP7 block: -2; USP30 inh: 27; USP10 inh: 22

What do the screens show for `COc1cccc2c1C(=O)c1ccc3c(c1C2=O)C(=O)CC(C)(O)C3` (centres undefined)?
UCHL1 inh: 9; USP8 block: 27; USP17 inh: 62*; USP7 block: 2; USP30 inh: 22; USP10 inh: 0

What do the screens show for `Cn1ncc2c(NCc3ccc(Cl)cc3)nc(NC3CCCC3)nc21`?
UCHL1 inh: 10; USP8 block: -3; USP17 inh: 6; USP7 block: -28; USP30 inh: 19; USP10 inh: 6

Results for COc1ccc(N(Cc2cc3cc(OC)ccc3[nH]c2=O)S(=O)(=O)c2ccccc2)cc1 ?
UCHL1 inh: 0; USP8 block: -21; USP17 inh: -1; USP7 block: 2; USP30 inh: -2; USP10 inh: 4

Results for Cc1nc(N2CCOCC2)ncc1-c1cc(=O)[nH]c(N2CCC(C)CC2)n1 ?
UCHL1 inh: 3; USP8 block: 9; USP17 inh: 6; USP7 block: 6; USP30 inh: 27; USP10 inh: -1

What do the screens show for `Cc1ccccc1NC(=O)Cn1nc(C2CC2)cc1C(=O)N1CCCC1`?
UCHL1 inh: 0; USP8 block: 4; USP17 inh: -2; USP7 block: 0; USP30 inh: -57; USP10 inh: 0

What do the screens show for `O=C(NCCc1ccccc1)c1cc2ccccc2c(=O)s1`?
UCHL1 inh: 8; USP8 block: 2; USP17 inh: 73*; USP7 block: 29; USP10 inh: 18

What do the screens show for `N#Cc1ccc(C(=O)Nc2cnc(N3CCCCCC3)nc2)cc1`?
UCHL1 inh: 4; USP8 block: -6; USP17 inh: 53*; USP7 block: -15; USP10 inh: 0

What do the screens show for `O=C(CSc1nnc2sc3ccccc3n12)NCc1ccc2c(c1)OCO2`?
UCHL1 inh: 0; USP8 block: -14; USP17 inh: 32*; USP7 block: 1; USP30 inh: 20; USP10 inh: 1

Results for CCCC(=O)Nc1ccc(-n2cnc(C(=O)N3CCCCCC3)c2)nc1 ?
UCHL1 inh: -3; USP8 block: -7; USP17 inh: 0; USP7 block: 0; USP30 inh: 0; USP10 inh: -2

How did O=C(c1cc(-c2ccncc2)n[nH]1)N1CCC(C(=O)N2CC=C(c3ccccc3)CC2)CC1 do in these assays?
UCHL1 inh: -1; USP8 block: 0; USP17 inh: 64*; USP7 block: -12; USP30 inh: 19; USP10 inh: 0

Results for Cc1cccc(NC(=O)CNc2nc(Nc3ccccc3)nc(Nc3ccccc3)n2)c1 ?
UCHL1 inh: 12; USP8 block: 14; USP7 block: 14; USP30 inh: 32*; USP10 inh: 8

Compound activity (PubChem)
